# TIM10 inh = growth inhibitors of isogenic TIM10 control yeast, primary screen, counter-screen for tim10-1 yeast inhibitor project, luminescence, uHTS. AID 463195, 2010. S. cerevisiae TIM10 strain growth, BacTiter-Glo luminescence, 24 h. hit rate 1.4% among 330,000. inhibition, % at 10 µM;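 active means inhibition of 40% or more at the single tested concentration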;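 further: wild-type TIM10 isogenic control strain grown at permissive 25 °C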
# tim10-1 inh = growth inhibitors of tim10-1 mutant yeast, primary screen, luminescence, uHTS | S. cerevisiae tim10-1 ts strain growth, BacTiter-Glo, 24 h | inhibition, % at 20 µM | hit rate 2.2% among 330,000;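 active means inhibition of at least 40%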;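 further: mutant grown at 25 °C; 0% = DMSO wells with yeast and 100% = wells holding no yeast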
# tim23-1 inh = growth inhibitors of tim23-1 mutant yeast, primary screen, luminescence, uHTS | S. cerevisiae tim23-1 growth, BacTiter-Glo luminescence, 24 h | inhibition, % at 20 µM | hit rate 1.3% among 330,000 | AID 463212, 2010;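 active means growth inhibition of the mutant yeast at or above 50%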;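 further: temperature-sensitive mutant grown at 25 °C; plate controls were DMSO-treated mutant yeast for no effect and medium wells lacking yeast for full effect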
# NALP1 yeast inh = NALP1 inflammasome inhibitors in reconstituted yeast, colorimetric, S. cerevisiae, triplicate retest | inhibition, % at 10 µM | S. cerevisiae NALP1/ASC/caspase-1 growth, X-gal OD620, 72 h | hit rate 0.61% among 280,000 | AID 2071, 2009; in the data active means inhibition mostly above about 24%, no sharp cut-off; inactive means mostly below about 32%
# NLRP3 yeast inh = NALP3 inflammasome inhibitors in reconstituted yeast, primary screen, luminescence, uHTS. Yeast reconstituted NLRP3/ASC/caspase-1, beta-gal luminescence, 24 h. inhibition, % at 10 µM. hit rate 0.39% among 330,000. AID 2825, 2010;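 active means inhibition of 50% or more; inactive means inhibition below 50%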;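 further: plate controls were induced DMSO wells for no effect and uninduced yeast grown without galactose for full effect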
# TIM10 conf = growth inhibitors of wild-type TIM10 yeast, confirmation, counter-screen for tim10-1 synthetic lethality project, single concentration, luminescence, S. cerevisiae. S. cerevisiae tim10 strain growth, BacTiter-Glo luminescence, 24 h. hit rate 63% among 4,600. AID 463215, 2010. inhibition, % at 10 µM. shares compounds with TIM10 inh;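 active means inhibition of yeast growth at or above a set limit in either of two replicates at 10 µM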;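 further: this counterscreen used the strain with wild-type TIM10; 0% = yeast with DMSO and 100% = medium wells lacking yeast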
# Active calls of the source: *; i = inactive; · = not tested or not shown. Only some compounds are listed: those with a hit (about 4.1% of all), similar ones and a draw of the others.
SMILES,TIM10 inh,tim10-1 inh,tim23-1 inh,NALP1 yeast inh,NLRP3 yeast inh,TIM10 conf
O=C(O)c1ccc(COc2ccc(/C=N/NC(=O)c3cccs3)cc2)cc1,2,11,16,-6,10,·
CN(C)CCCN(C(=O)c1ccc(C(=O)c2ccccc2)cc1)c1nc2cc3c(cc2s1)OCO3,40,27,22,24,11,·
Cc1noc(C(=O)Nc2ccc3c(c2)OCO3)c1Cl,97*,19,16,2,31,-1
N#CC(C#N)=C1C=CC=CN1/C(=C\c1ccccc1)C(=O)c1cccs1,43*,37,21,33,-7,18
O=Cc1cc(N=Nc2cccc(C(=O)O)c2)ccc1O,16,1,5,6,38,·
CC(C)c1nc(NCc2ccccc2)c(C#N)c2c1CCCC2,-6,19,-1,22,3,·
CCn1c(N2CCN(C(=S)NCCc3ccccc3)CC2)nc2ccccc21,14,10,32,2,11,·
CC(=O)c1ccc(OCC(=O)Nc2ccc3c(c2)CCC3)cc1,-16,-72,-11,1,8,·
CC1CCC2(CC1)NC(=O)N(CC(=O)Nc1ccc(C(N)=O)cc1)C2=O (stereo unspecified),-1,3,6,·,14,·
COc1cccc(-c2cc(C(=O)N3CCN(C(=O)c4ccco4)CC3)on2)c1,47*,1,9,0,6,9
CCN1CCN(C(=O)c2ccc(-c3nc4ccccc4s3)s2)CC1,12,24,13,8,8,·
Cc1ccc(N(C)S(=O)(=O)c2cc3c(cc2C)NC(=O)CO3)cc1,-6,-4,-12,17,8,·
O=C(NCC1(c2ccccc2)CCCC1)c1ccc(Br)cc1,41*,35,36,20,8,13
CCc1cccc2c1NC(=O)C21OCCO1,-1,18,8,20,5,·
Cc1nnc(NC(=O)C2COc3ccccc3O2)s1 (stereo unspecified),4,5,10,8,-4,·
O=C(Nc1cccc(C(F)(F)F)c1)C(SCCO)c1ccccc1 (stereo unspecified),12,14,20,18,5,·
O=C(N/N=C\c1ccc([N+](=O)[O-])s1)C1COc2ccccc2O1 (stereo unspecified),-52,-12,-11,0,39,·
O=C(NC1CCCC(C(F)(F)F)C1)c1ccc([N+](=O)[O-])o1 (stereo unspecified),33,31,45,·,16,·
COc1ccc(-c2cc(-c3ccc(OC)c(OC)c3)n[nH]2)c(O)c1,47*,37,44,34,-5,25
CCNc1nc(NCC)n2c(SC(C(=O)Nc3cc(C)ccc3OC)c3ccccc3)nnc2n1 (stereo unspecified),8,0,16,26,8,·
O=C(CCN1CCCCO1)N1CCCC(Nc2ccc(F)cc2)C1 (stereo unspecified),2,-12,-4,-1,19,·
CC(C)(C)c1ccc(/C=C(\c2nc3ccccc3[nH]2)S(=O)(=O)c2ccccc2)cc1,47*,26,46,·,27,33*
COc1ccc(C(=O)Nc2ccccc2C(=O)Nc2cc(C)ccn2)cc1,43*,30,50,26,25,44*
O=C(COc1ccc(Cl)cc1)Nc1ccc2c(c1)CCC2,41*,-8,37,47,48,-21
Cc1ccc(C)c(Nc2ncccc2C(=O)NCc2cccs2)c1,45*,40,49,6,11,44*
SMILES,TIM10 inh,tim10-1 inh,tim23-1 inh,NALP1 yeast inh,NLRP3 yeast inh,TIM10 conf
Cc1noc(C)c1COc1ccc(C(=O)OCc2nnc(-c3ccc(Cl)cc3)o2)cc1,43*,32,10,1,14,37*
Cc1ccc(OCc2cc(C(=O)N(C)Cc3cc(C4CC4)n[nH]3)no2)cc1C,-2,12,31,6,27,·
O=C(Nc1scc(-c2ccccc2)c1C(=O)O)c1ccccc1Cl,-13,8,17,12,5,·
Cc1ccc(Cc2cnc(NC(=O)c3ccco3)s2)cc1,40,-4,44,14,22,40*
COc1ccc(CNc2nc(NCc3ccc(OC)c(OC)c3)n(C(=O)c3cccs3)n2)cc1OC,12,25,8,11,31,·
COCCN1C(=O)C(=O)/C(=C(/O)c2ccc(S(=O)(=O)N3CCCCC3)cc2)C1c1ccc(OC)cc1 (stereo unspecified),90*,1,-3,14,3,5
CCOC(=O)c1sc(=NC(=O)c2cccs2)n(C)c1C,59*,1,43,-12,49,46*
COc1ccc(/C=C/C(=O)c2ccc(Cl)cc2)c(OC)c1,44*,28,26,-4,16,26
O=C(Nc1ccc(N2CCCCC2)c(Cl)c1)c1ccc2c(c1)OCCO2,45*,35,45,11,20,16
O=C(C1CCOCC1)N1CCCC(N2CCN(c3ccc(F)cc3)CC2)C1 (stereo unspecified),3,-8,-16,18,6,·
C=CCN1c2ccccc2C(=O)C(C)S1(=O)=O (stereo unspecified),1,-5,26,·,·,·
CSc1ccc(C(=O)C2CCCN(C(=O)c3ccc4c(c3)no[n+]4[O-])C2)cc1 (stereo unspecified),46*,24,49,i,9,35*
O=S(=O)(Nc1cccc2c1ccc1cccn12)c1cccs1,45*,31,28,3,2,2
CCc1ccc(NC(=S)/N=C(\N)Nc2nc(C)c3cc(CC)ccc3n2)cc1,14,28,8,0,15,·
CC(C)n1c(N2CCN(C(=O)Nc3ccccc3)CC2)nc2ccccc21,44*,20,24,2,3,43*
Cc1ccc(-n2cc3c(-c4cccc(Br)c4)nnc(C)c3n2)cc1,44*,35,41,·,25,31*
CC(=O)Nc1ccc(C(=O)N/N=C/c2cc(Br)cc(Br)c2O)cc1,52*,34,11,-2,3,31*
CN1CCC(=NNC(=O)CN(c2ccc([N+](=O)[O-])cc2)S(=O)(=O)c2ccccc2)CC1,40*,9,8,-3,20,31*
CC(C)c1ccc(N(CC(=O)NCC2CCCO2)C(=O)Cn2nnc(-c3cccs3)n2)cc1 (stereo unspecified),16,17,13,-7,18,·
CNn1cnc2ccsc2c1=O,3,4,3,-2,4,·
CCc1cc(Cn2nc(-c3ccccc3)cc2C(=O)NCC2CC2)on1,18,20,33,·,2,·
O=C(NC1=NCCS1)c1cc(-c2cccc(Br)c2)nc2ccccc12,43*,36,47,20,13,10
CC(CN1CCCCC1)OC(=O)c1cccc(F)c1 (stereo unspecified),97*,-13,4,20,23,-8
c1ccc(C(CN2CCOCC2)c2ccccc2)cc1,-3,9,-5,4,2,·

# Screens (PubChem)
